Assay results from PubChem BioAssay (Tox21).
Inconclusive results are not listed. Entries that show only a call come without a potency. The source made the active and inactive calls. Calls come from the whole dose curve.

Assay: Nuclear factor erythroid 2-related factor 2/antioxidant responsive element (Nrf2/ARE) small molecule agonists: luciferase reporter gene qHTS assay in human keratinocytes (AID 1919969); note: nearly all actives have a fitted effect of over 35% in size
Conditions: KeratinoSens HaCaT ARE-luciferase, luminescence, 24 h; series mostly up to 92.4 µM
Potency is the fitted concentration of half-maximal effect.

| Structure (SMILES) | Potency | activity, positive = activation |
| --- | --- | --- |
| CC(C)COC(=O)c1ccc(N)cc1 | inactive | – |
| CCCc1cc(C(N)=S)ccn1 | inactive | – |
| CCCCCCCCCCCCCCO | inactive | – |
| CCO/C([O-])=N/c1c[n+](N2CCOCC2)no1 | inactive | – |
| O=C(O)c1ccco1 | inactive | – |
| CSc1cnccn1 | inactive | – |
| CCCCCCCOC(C)=O | inactive | – |
| CCc1cnc(C(=O)O)c(C(=O)O)c1 | inactive | – |
| NS(=O)(=O)c1ccc(NC(=O)CCC(=O)O)cc1 | inactive | – |
| COc1ccc(C(=O)CC(=O)c2ccc(C(C)(C)C)cc2)cc1 | inactive | – |
| CCO[Si](OCC)(OCC)c1ccccc1 | inactive | – |
| CCC1COC(=O)O1 (stereo unspecified) | inactive | – |
| CC(C)(C)c1ccc(CCC=O)cc1 | inactive | – |
| FC(F)(F)c1cccc(Cl)c1 | inactive | – |
| Nc1ccc(NCCO)c([N+](=O)[O-])c1 | inactive | – |
| IC(I)I | inactive | – |
| Cc1cccc(Cl)c1 | inactive | – |
| CC1=CCC(C(C)C)=CC1 | inactive | – |
| CC1(C)C(C=C(Cl)Cl)C1C(=O)OCc1cccc(Oc2ccccc2)c1 (stereo unspecified) | inactive | – |
| CCCOCCOCCOCCO | inactive | – |
| N=C(N)c1ccc2cc(OC(=O)c3ccc(N=C(N)N)cc3)ccc2c1 | inactive | – |
| O=[N+]([O-])c1ccc(F)cc1F | inactive | – |
| CC(=O)N(c1onc(C)c1C)S(=O)(=O)c1ccc(N)cc1 | inactive | – |
| OC[C@H]1O[C@@H](O[C@H]2[C@H](O)[C@@H](O)[C@H](O)O[C@@H]2CO)[C@H](O)[C@@H](O)[C@H]1O | inactive | – |
| c1ccc2c(c1)CCC2 | 13.7 µM (active) | – |
| CN(C)c1ccc(/C=C/c2ccc([N+](=O)[O-])cc2)cc1 | – | 12.5% [at 8.39 µM] (inactive) |
